Experimental data as given in PubChem BioAssay.
A number with no mark means an inactive call. The source made the active and inactive calls.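 Rule for the calls: active = z-score of at least 1.8 in each of two replicates, scored against plate mean and spread of sample wells; inactive = the rest.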

Assay: galactose survival enhancers in mitochondrial complex I cybrids – cell-based, galactose medium, ATP luminescence, primary screen (AID 1645843);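 note: positive z means more ATP and so rescue of galactose-driven cybrid death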
Conditions: complex I mutant cybrid cells, 72 h, hits give high values

SMILES	z-score
Cc1nsc(NC(=O)N2CCCC(C)(CO)C2)n1 (stereo not drawn)	-0.515
Cc1nc(C(=O)N(Cc2cccnc2)Cc2ccc3c(c2)OCO3)cs1	-0.675
CCN(CC)C(=O)c1cc(-c2cnc(C(C)C)nc2)nc2c(C)cccc12	-1.09
O=C(CCC1CC1)Nc1ccnn1C1CCCCC1	0.01
CNCCCNC1CCN(c2ccc(-c3cccc(F)c3)cc2)CC1	-1.3
CC(C)c1nc(Cn2cnc3ccsc3c2=O)cs1	-0.55
Cc1cccnc1CC(C)N(C)C(=O)c1cc(-c2cncnc2)nc2c(C)cccc12 (stereo not drawn)	1.18
Cc1cc2c(=O)n(Cc3nc4ccccc4[nH]3)cnc2s1	-0.615
FC(F)(F)c1cccc(Cc2noc(CCCN3CCCCC3)n2)c1	0.61
CC(C)Cc1cn(C2CCN(C3Cc4ccccc4C3)CC2)nn1	-0.99
CC(C)C1C(=O)N(C)CCN1C(=O)C1(C)CC1 (stereo not drawn)	-0.54
CC(C)c1cc(C(=O)N2CCCC(c3ccccc3)C2)on1 (stereo not drawn)	-0.55
COc1cc(C)c(CNC(C)CCCC(C)(C)O)c(C)c1C (stereo not drawn)	-0.435
O=C(c1ccccc1-c1nn[nH]n1)N1CCc2[nH]cnc2C1c1ccccn1 (stereo not drawn)	0.23
Cn1cc(C(=O)N2CCc3[nH]nc(-c4ccccc4F)c3C2)c2ccccc21	-0.945
Cc1cc(NC(=O)Cn2c(C)nc(Cl)c2Cl)n(C2CCCCC2)n1	-0.41
CCCn1nc(NC(=O)Cn2ccc(-c3ccc(F)cc3)n2)c2ccccc21	-1.28
CC(=O)c1cc(CC(=O)NCc2cc(F)c(F)cc2F)cs1	-0.01
Cc1cc(C)c(CNC(C)CCC(C)C)c(C)c1CO (stereo not drawn)	0.435
COc1cccc2ccc(-c3ccc(C(=O)N(C)C)cc3)nc12	1.37
O=C(C1CCCCCC1)N1CCC(n2cc(-c3ccsc3)nn2)CC1	-0.215
CC(C)Cc1noc(C2C3CCC4C(CCC32)C4(Cl)Cl)n1 (stereo not drawn)	-0.52
CN(C)Cc1cn(CC2CCN(C(=O)CC3CCCCCC3)CC2)nn1	-0.47

SMILES	z-score
O=C(c1ccc(-n2ccnc2)cc1)N1CCc2[nH]nc(-c3ccccc3)c2C1	-1
Cc1ccc(C)c(CNC(=O)Nc2nc(C)ns2)c1	0.47
Cc1ccc(OCc2nnc(NC(=O)NCCc3cnc[nH]3)s2)cc1	-0.48
CCn1nc(CC(C)C)cc1C(=O)N1CCC(n2cc(C(C)(C)O)nn2)CC1	-0.53
OCC1CCCN(C2CCN(c3ncnc4sccc34)CC2)C1 (stereo not drawn)	1
CCc1nc(C)ccc1OCC(=O)N1CCc2[nH]nc(C3CC3)c2C1	-0.685
c1ccc(-c2nc3c(cnn3C3CCCCC3)[nH]2)c(Cn2cccn2)c1	0.525
Cc1cc(C)c(CNC(C)CCCC(C)(C)O)c(C)c1CO (stereo not drawn)	0.19
Cc1ccc(C)c(-c2c(C)sc3ncn(C4CCN(C)C4=O)c(=O)c23)c1 (stereo not drawn)	0.12
COc1ccc2nc(Cn3cnc4sc(C)cc4c3=O)[nH]c2c1	0.395
Cc1nc(CN(C)C2CCN(c3ccc(-n4cccn4)cc3)CC2)cs1	0.655
O=C(C1CCCCCC1)N1CCC(n2cc(C3CCCCC3)nn2)CC1	2.69 (active)
CCCCC(CO)NC(C)CCc1ccc(O)cc1 (stereo not drawn)	-0.565
Cc1ccc2c(C(=O)N3CCN(C)C(=O)C3C)cc(-c3cnn(C(C)C)c3)nc2c1 (stereo not drawn)	-0.56
CCCCc1cc(=O)[nH]c(-c2ccc(CN3CCC(F)(F)CC3)cc2)n1	0.255
Cc1cc(CN2CCNCC2)ccc1OC1(C(=O)O)CCSCC1	0.115
CC(CCCC(C)(C)O)CCNCC1(c2ccccc2)CCOCC1 (stereo not drawn)	-0.5
CCCC(CCC)C(=O)N1CCC(n2cc(C(C)O)nn2)CC1 (stereo not drawn)	-0.47
CC(C)=CCC/C(C)=C/CNCCCc1ccncc1	-0.52
Cc1nsc(NC(=O)NCc2cc(Cl)ccc2Cl)n1	-1.1
CCn1ncc(NC(=O)Cn2cc(C)c(-c3ccc(Cl)s3)n2)n1	-0.01
CCOC(=O)c1ccc(N2CCN(CC(C)C)C(=O)C2C)nc1 (stereo not drawn)	-0.53
CC1Cc2cc(C(=O)N3CCC(Cn4cc(C5CC5)nn4)CC3)ccc2O1 (stereo not drawn)	-0.53

SMILES	z-score
COc1ccc(F)cc1-c1cnn(CC(=O)Nc2cc(C)nn2C)c1	0.085
Cc1ccn2cc(Cn3cnc4ccc(F)cc4c3=O)nc2c1	0.645
COc1cc(N2CCN(Cc3ccc(F)cc3)C(=O)C2)ncn1	-0.36
Cc1sc2ncnc(N3CCC(Cn4cc(C(C)(C)N)nn4)CC3)c2c1C	-0.55
CCCC[C@@H]1C[C@@H]1C(=O)N1CCC(n2cc(CC(C)C)nn2)CC1	-0.07
CCCCc1cn(C2CCN(C(=O)[C@@H]3CCCO3)CC2)nn1	-0.55
CCCCc1cc(=O)[nH]c(-c2ccc(CN(C)CCOC)cc2)n1	-0.415
Cn1ccnc1C(=O)c1cccc(-c2ccccc2Cl)c1	-0.515
COC(=O)c1ccccc1C(=O)N1CCNC(=O)C1Cc1ccccc1 (stereo not drawn)	-0.485
COc1ccc(-c2noc(C3CC(C(C)C)=NO3)n2)c(OC)c1 (stereo not drawn)	-0.525
C=C1C2(C(=O)N3CCC(CCN4CCCC4=O)CC3)CCC(C2)C1(C)C (stereo not drawn)	-0.41
CN1CCN(CC(C)(C)C)CC1CCO (stereo not drawn)	-0.57
CCOC(=O)c1ccc(N2CCC(c3ccccc3F)C2)nc1 (stereo not drawn)	-0.015
Cc1cc(C)c(C(=O)N2CCCCC2CCN2CCCC2=O)cc1C (stereo not drawn)	-0.46
CCC(CC)C(=O)N1CCC(n2cc(C(C)(C)O)nn2)CC1	0.875
CC[C@H](C)[C@H](N)C(=O)N1CCC(Cn2cc(-c3ccc(F)cc3)nn2)CC1	-0.33
CCc1c(C(=O)N2CCCN(C(C)=O)CC2)csc1C	-0.54
CCC(CO)n1cnc2sc3c(c2c1=O)CCCCC3 (stereo not drawn)	1.99
CC(C)(C)CN1CCN(CC2CC2)C(CCO)C1 (stereo not drawn)	0.35
N#Cc1ccc(C(=O)N2CCNC(=O)C2Cc2ccccc2)cc1 (stereo not drawn)	-0.47
CCCCn1nnnc1NC(=O)N1C2CCCCC1CCC2	0.915
O=c1cc(-c2ccccc2Cl)nc(-c2ccc(CN3CC[C@H](O)C3)cc2)[nH]1	0.305
